ATXN viability – Viability Counterscreen for Primary qHTS for Inhibitors of ATXN expression. S2 cells (HEK-293 line with an ATXN2-luciferase reporter) viability, CellTiter-Fluor protease fluorescence, 24 h. Potency, µM (series often up to 56.7 µM), hits mostly cytotoxic. hit rate 0.49% among 400,000; note: nearly all actives have a fitted effect of over 40% in size
TGFb SMAD3 inh – qHTS for Inhibitors of TGF-b; Potency, µM (titrated, usually from 46.1 µM), inactives show at the top dose activity, negative = inhibition, usual class: inhibitors; hit rate 1.2% among 410,000; HepG2 CAGA-GFP TGF-b/SMAD3 reporter, GFP fluorescence, 18 h; TGF-beta stimulated, 500 pg/mL final; AID 588855, 2011; note: % is set by controls: 0 for no effect and ±100 for the full control effect; nearly all actives have a fitted effect of over 65% in size
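HEPG2 CAGA-GFP cells (1000/well, DMEM with 1% FBS) were pre-incubated 2 h at 37 degrees C, given compound by pin tool, then stimulated with TGF-beta at 500 pg/mL final for 18 h before per-cell GFP fluorescence imaging.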
HT1080NT lethal – qHTS for induction of synthetic lethality in tumor cells producing 2HG: qHTS for the HT-1080-NT fibrosarcoma cell line; AID 686970, 2013; HT-1080-NT fibrosarcoma viability, CellTiter-Glo ATP luminescence, 48 h; hit rate 1.6% among 360,000; Potency, µM (highest dose often 46.1 µM), inactives show top-dose activity, negative = less viability, hits mostly cytotoxic;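 note: NT is the 2HG producing partner of a matched IDH1 knockdown line; 0% = DMSO-treated cells and -100% = media-only wells without cells; nearly all actives have a fitted effect of over 55% in size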
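Compounds were tested in concentration-response format on HT-1080-NT cells for 48 hours at 37 degrees C. Cell viability came from CellTiter-Glo luminescence; curves were classified by r2, response magnitude and activity.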
HepG2 viability – qHTS for Inhibitors of TGF-b: Cytotox Counterscreen. HepG2 CAGA-GFP viability, ATP luminescence, 18 h. Potency, µM (series often up to 46.1 µM), without a hit: at the top dose activity change, negative = cytotoxicity, most hits filed as cytotoxic. hit rate 0.76% among 410,000. AID 588856, 2011
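HepG2 CAGA-GFP cells (1000/well, DMEM with 1% FBS) received compound, then TGF-beta at 500 pg/mL final, and were incubated 18 hours at 37 degrees C. Viability was read by CellTiter-Glo luminescence. Media-only wells were set as complete cell-killing and DMSO as no toxicity.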
HT1080 IDH1KD tx – qHTS for induction of synthetic lethality in tumor cells producing 2HG: qHTS for the HT-1080-IDH1KD cell line | hit rate 2% among 360,000 | Potency, µM (doses to about 46.1 µM), inactives show top-dose activity, negative = toxicity, hits mostly cytotoxic | HT-1080 IDH1 knockdown viability, ATP luminescence, 48 h;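 note: 0% = DMSO wells and -100% = cell-free medium wells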
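Cytotoxicity counter-line: IDH1KD HT-1080, 48 h, CellTiter-Glo. Curves classed by r2, magnitude and activity.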
ATXN2 expr inh – Primary qHTS for Inhibitors of ATXN expression; HEK-293 ATXN2-luciferase reporter, luminescence, 24 h; Potency, µM (titrated, usually from 57 µM), without a hit: at the top dose activity change, negative = inhibition, usual class: inhibitors; hit rate 0.72% among 360,000; AID 1745845, 2022; note: % is set by controls: 0 for no effect and ±100 for the full control effect; nearly all actives have a fitted effect of over 55% in size
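ATXN2-luciferase reporter cells (luciferase flanked by upstream and downstream ATXN2 gene portions) were treated 24 h at 37 °C with compounds at up to 57 uM. SteadyGlo luminescence gave expression; GF-AFC fluorescence gave viability.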
Starred values were filed as active, the others as inactive; ! = not active in a repeat; [ ] = another dose, or the depositor's remark. The list is not random: actives were taken first. Their share in the collection is about 3.8%. Calls come from the whole dose curve; as a rule, active = well fitted curve in the direction sought with a large enough effect; inconclusive = small, poorly fitted or top-dose-only effect, or another doubt; inactive = no such curve, though single readings can be large; an effect the other way counts as inactive or inconclusive. Potency is the fitted concentration of half-maximal effect.

Results for O=C(NNc1c([N+](=O)[O-])cc(C(F)(F)F)cc1[N+](=O)[O-])c1ccco1 ?
ATXN viability: inconclusive; TGFb SMAD3 inh: inconclusive; HT1080NT lethal: 20.6µM*; HepG2 viability: -36.0%; HT1080 IDH1KD tx: inconclusive; ATXN2 expr inh: inconclusive

How did CC(C)CC(N)c1csc(NC(=O)c2cc(C(C)(C)C)nn2Cc2ccccc2)n1 (stereo not given) do in these assays?
TGFb SMAD3 inh: inconclusive; HT1080NT lethal: 11.6µM*; HepG2 viability: 11.2µM*; HT1080 IDH1KD tx: 16.4µM*; ATXN2 expr inh: inconclusive

What do the screens show for `COC(=O)c1cc(NC(=O)c2ccc(Cn3cc(Cl)cn3)o2)cc(C(=O)OC)c1`?
ATXN viability: 20µM*; TGFb SMAD3 inh: -12.0%; HT1080NT lethal: inconclusive; HepG2 viability: -5.4%; HT1080 IDH1KD tx: inconclusive; ATXN2 expr inh: inconclusive

What do the screens show for `O=C(NCC1Cc2cccc(-c3cnccn3)c2O1)C1COc2ccccc2O1` (stereo not given)?
ATXN viability: inactive

How did COc1ccc(C(=O)c2cn(Cc3ccc(F)cc3)c3c(F)cc(F)cc3c2=O)cc1 do in these assays?
ATXN viability: inconclusive; TGFb SMAD3 inh: 21.1%; HepG2 viability: -2.6%; ATXN2 expr inh: -29.6%

How did Cc1cc(NCCCN2CCOCC2)n2ncc(-c3ccc(Cl)cc3)c2n1 do in these assays?
ATXN viability: inconclusive; TGFb SMAD3 inh: 1.1%; HT1080NT lethal: -15.8%; HepG2 viability: -31.7%; HT1080 IDH1KD tx: -14.2%; ATXN2 expr inh: 3.2%

What do the screens show for `CN(C)c1ccc(/C=C/c2sc3ccccc3[n+]2CCCCI)cc1`?
TGFb SMAD3 inh: inconclusive; HepG2 viability: -30.3%

What do the screens show for `c1ccc(-c2cc(-c3nnc4n3N=C(c3ccc5ccccc5c3)CS4)[nH]n2)cc1`?
ATXN viability: inconclusive; TGFb SMAD3 inh: inconclusive; HT1080NT lethal: inconclusive; HepG2 viability: -65.6%; HT1080 IDH1KD tx: 17.8µM*; ATXN2 expr inh: inconclusive

How did Cc1ccc(C(=O)c2oc3ccccc3c2NC(=O)c2cc(-c3ccccc3O)n[nH]2)cc1 do in these assays?
TGFb SMAD3 inh: -10.0%; HT1080NT lethal: 16.4µM*; HepG2 viability: -4.3%; HT1080 IDH1KD tx: inconclusive; ATXN2 expr inh: -7.2%

How did CN(C)CCCNc1cc(N2CCN(C3CCCCC3)CC2)c2noc3c2c1C(=O)c1ccccc1-3 do in these assays?
TGFb SMAD3 inh: 275.2%; HepG2 viability: 15.8µM*

Results for COc1ccc(Cn2c(C(=O)O)c(CNCCc3ccccc3Cl)c3ccc(C)cc32)cc1 ?
ATXN viability: 17.8µM*; TGFb SMAD3 inh: inconclusive; HepG2 viability: -31.3%; ATXN2 expr inh: inconclusive

Results for Fc1ccc(Nc2nc3nonc3nc2Nc2cccc(C(F)(F)F)c2)cc1 ?
TGFb SMAD3 inh: 0.708µM*; HepG2 viability: -109.1%

What do the screens show for `Cc1cccc(NC(=O)c2cnn(-c3ccccc3)c2-n2cccc2)c1C`?
ATXN viability: inactive; TGFb SMAD3 inh: inconclusive; HepG2 viability: -42.1%; ATXN2 expr inh: -9.0%

What do the screens show for `Cc1cccc2cc(CN(CC3CCCO3)C(=O)c3cccc(F)c3)c(N(C)C)nc12` (stereo not given)?
ATXN viability: inactive

What do the screens show for `CCOc1cc(-c2ccc3c(c2)OCO3)cc(=[O+]CC)c2c(C)oc(C)c12`?
TGFb SMAD3 inh: -6.7%; HepG2 viability: 1.3%

Results for CCCCCCCC(=O)[O-].CCCCCCCC(=O)[O-].[Zn+2] ?
ATXN viability: inactive; ATXN2 expr inh: -2.0%

Results for COc1cc(-c2cc3nc(NCCOc4ccccc4)ccn3n2)cc(OC)c1OC ?
ATXN viability: inconclusive; TGFb SMAD3 inh: inconclusive; HT1080NT lethal: 20.6µM*; HepG2 viability: -48.1%; HT1080 IDH1KD tx: 9.2µM*; ATXN2 expr inh: inconclusive

Results for COc1ccc(N2CCN(C(=O)c3cnn(-c4ccc(OC)cc4)c3C3CCN(C(=O)OC(C)(C)C)CC3)CC2)cc1 ?
TGFb SMAD3 inh: 4.5%; HepG2 viability: 8.7%

What do the screens show for `Cn1c(=O)n(C/C=C/c2ccccc2)c(=O)c2c1nc1n2CCN1c1ccccc1`?
TGFb SMAD3 inh: 0.8%; HepG2 viability: 12.5%

What do the screens show for `CCC[n+]1c2ccccc2cc2ccccc21`?
ATXN viability: inactive; TGFb SMAD3 inh: inconclusive; HT1080NT lethal: 16.4µM*; HepG2 viability: -49.5%; HT1080 IDH1KD tx: inconclusive; ATXN2 expr inh: -2.0%

What do the screens show for `CC(C)n1cnc2c(NCCCCCCNC(=O)OC(C)(C)C)nc(NCCO)nc21`?
ATXN2 expr inh: 13.7µM*

How did Cc1cc(C)n(-c2ccc(C(=O)N3CCc4c(cnc(C)c4CNC(=O)c4ccccc4F)C3)cc2)n1 do in these assays?
ATXN viability: inactive

What do the screens show for `Cc1ccc(S(=O)(=O)NCC(=O)N(CCc2ccccc2)CC(=O)NCc2ccco2)cc1`?
ATXN viability: inactive; TGFb SMAD3 inh: -3.2%; HT1080NT lethal: 1.8%; HepG2 viability: 11.8%; HT1080 IDH1KD tx: 3.6%; ATXN2 expr inh: 5.2%

What do the screens show for `CCOC(=O)COc1ccc2ccccc2c1/C=C/[N+](=O)[O-]`?
ATXN viability: 14.1µM*; TGFb SMAD3 inh: 5.01µM*; HT1080NT lethal: 7.31µM*; HepG2 viability: 5.62µM*; HT1080 IDH1KD tx: 4.11µM*; ATXN2 expr inh: inconclusive

Compound activity (PubChem)
